Values joined by “and” are separate entries in the source; they are usually repeats but may differ in a detail not shown here. Equal values may be shown once. The whole screen tested about 5,500 compounds, of which about 2,000 (36%) were called active. Another 18% or so got no clear call; they are omitted. No stated cut-off is given here; in the data, active means normalized growth mostly below about 0.91 (no sharp cut-off); inconclusive means no clear call, values can overlap the other calls; inactive means mostly above about 0.92. The list shows a part of the results.
Assay: chemical genetic growth profiling, strain panel (AID 1159580);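 further: tested at 20 µM; growth read once vehicle control cultures reached saturation at 30 °C; 1 = growth at the plate median or of vehicle wells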
Conditions: growth OD

Measured: normalized growth

CCCCC1(COC(=O)CCC(=O)O)C(=O)N(c2ccccc2)N(c2ccccc2)C1=O
inactive: S. cerevisiae deletion strains, locus YBR021W, strain FUR4, stronger effect = lower value 1 | S. cerevisiae deletion strains, locus YBR229C, strain ROT2, stronger effect = lower value 1 | S. cerevisiae deletion strains, locus YCL029C, strain bik1, stronger effect = lower value 1.02 | S. cerevisiae deletion strains, locus YDL035C, strain GPR1, stronger effect = lower value 1.01 | S. cerevisiae deletion strains, locus YDL074C, strain BRE1, stronger effect = lower value 0.993 | S. cerevisiae deletion strains, locus YDL101C, strain DUN1, stronger effect = lower value 1 | S. cerevisiae deletion strains, locus YDL134C, strain PPH21, stronger effect = lower value 1.01 | S. cerevisiae deletion strains, locus YDL185W, strain tfp1, stronger effect = lower value 1.01 | S. cerevisiae deletion strains, locus YDL192W, strain arf1, stronger effect = lower value 1.01 | S. cerevisiae deletion strains, locus YDR101C, strain arx1, stronger effect = lower value 1.01 | S. cerevisiae deletion strains, locus YDR150W, strain NUM1, stronger effect = lower value 0.992 | S. cerevisiae deletion strains, locus YDR162C, strain NBP2, stronger effect = lower value 0.995 | S. cerevisiae deletion strains, locus YDR318W, strain mcm21, stronger effect = lower value 1 | S. cerevisiae deletion strains, locus YDR388W, stronger effect = lower value 1.01 | S. cerevisiae deletion strains, locus YDR502C, strain sam2, stronger effect = lower value 1.01 | S. cerevisiae deletion strains, locus YEL061C, strain CIN8, stronger effect = lower value 1 | S. cerevisiae deletion strains, locus YER110C, stronger effect = lower value 1.02 | S. cerevisiae deletion strains, locus YER155C, strain BEM2, stronger effect = lower value 1 | S. cerevisiae deletion strains, locus YER167W, strain BCK2, stronger effect = lower value 1 | S. cerevisiae deletion strains, locus YGL078C, strain dbp3, stronger effect = lower value 0.996 | S. cerevisiae deletion strains, locus YGL086W, strain mad1, stronger effect = lower value 1 | S. cerevisiae deletion strains, locus YGL248W, strain PDE1, stronger effect = lower value 1.01 | S. cerevisiae deletion strains, locus YGR135W, strain pre9, stronger effect = lower value 1.02 | S. cerevisiae deletion strains, locus YGR252W, strain gcn5, stronger effect = lower value 1.06 | S. cerevisiae deletion strains, locus YHR030C, strain SLT2, stronger effect = lower value 1 and 1.05 | S. cerevisiae deletion strains, locus YHR079C, strain IRE1 (second series), stronger effect = lower value 1.01 | S. cerevisiae deletion strains, locus YHR079C, strain IRE1, stronger effect = lower value 1.04 | S. cerevisiae deletion strains, locus YHR094C, strain hxt1, stronger effect = lower value 1.01 | S. cerevisiae deletion strains, locus YHR129C, strain ARP1, stronger effect = lower value 1 | S. cerevisiae deletion strains, locus YHR200W, strain rpn10, stronger effect = lower value 1.01 | S. cerevisiae deletion strains, locus YIL066C, strain RNR3, stronger effect = lower value 1.01 | S. cerevisiae deletion strains, locus YIL073C, strain SPO22, stronger effect = lower value 1.09 | S. cerevisiae deletion strains, locus YIL125W, strain kgd1, stronger effect = lower value 0.991 | S. cerevisiae deletion strains, locus YIR030C, strain dcg1, stronger effect = lower value 1.01 | S. cerevisiae deletion strains, locus YJL095W, strain BCK1, stronger effect = lower value 1.01 and 1.05 | S. cerevisiae deletion strains, locus YJL134W, strain LCB3, stronger effect = lower value 0.996 | S. cerevisiae deletion strains, locus YJL168C, strain set2, stronger effect = lower value 1 | S. cerevisiae deletion strains, locus YJL187C, strain SWE1 (second series), stronger effect = lower value 1.01 | S. cerevisiae deletion strains, locus YJR043C, strain POL32, stronger effect = lower value 0.989 | S. cerevisiae deletion strains, locus YJR066W, strain TOR1, stronger effect = lower value 0.967 | S. cerevisiae deletion strains, locus YJR075W, strain HOC1, stronger effect = lower value 1.01 | S. cerevisiae deletion strains, locus YKL009W, strain mrt4, stronger effect = lower value 1.03 | S. cerevisiae deletion strains, locus YKL068W, stronger effect = lower value 1 | S. cerevisiae deletion strains, locus YKL085W, strain MDH1 (second series), stronger effect = lower value 0.972 | S. cerevisiae deletion strains, locus YKL085W, strain MDH1, stronger effect = lower value 0.972 | S. cerevisiae deletion strains, locus YKL190W, strain CNB1, stronger effect = lower value 0.993 | S. cerevisiae deletion strains, locus YKR001C, strain vps1, stronger effect = lower value 1.01 | S. cerevisiae deletion strains, locus YLR039C, strain RIC1, stronger effect = lower value 0.912 | S. cerevisiae deletion strains, locus YLR058C, strain SHM2, stronger effect = lower value 1 | S. cerevisiae deletion strains, locus YLR102C, strain apc9, stronger effect = lower value 1 | S. cerevisiae deletion strains, locus YLR113W, strain HOG1, stronger effect = lower value 0.952 | S. cerevisiae deletion strains, locus YLR262C, strain YPT6, stronger effect = lower value 0.913 | S. cerevisiae deletion strains, locus YLR268W, strain sec22, stronger effect = lower value 1.02 | S. cerevisiae deletion strains, locus YLR330W, strain CHS5, stronger effect = lower value 0.993 | S. cerevisiae deletion strains, locus YLR342W, strain FKS1 (second series), stronger effect = lower value 0.993 | S. cerevisiae deletion strains, locus YLR371W, strain rom2, stronger effect = lower value 1.01 | S. cerevisiae deletion strains, locus YLR418C, strain cdc73, stronger effect = lower value 1.03 | S. cerevisiae deletion strains, locus YML016C, strain PPZ1, stronger effect = lower value 1 | S. cerevisiae deletion strains, locus YML032C, strain rad52, stronger effect = lower value 1 | S. cerevisiae deletion strains, locus YML124C, strain tub3, stronger effect = lower value 1.01 | S. cerevisiae deletion strains, locus YMR078C, strain ctf18, stronger effect = lower value 1 | S. cerevisiae deletion strains, locus YMR223W, strain ubp8, stronger effect = lower value 1.01 | S. cerevisiae deletion strains, locus YMR263W, strain SAP30, stronger effect = lower value 0.998 | S. cerevisiae deletion strains, locus YMR307W, strain GAS1, stronger effect = lower value 1.05 | S. cerevisiae deletion strains, locus YNL067W, strain RPL9B, stronger effect = lower value 0.998 | S. cerevisiae deletion strains, locus YNL128W, strain TEP1, stronger effect = lower value 1.02 | S. cerevisiae deletion strains, locus YNL183C, strain NPR1, stronger effect = lower value 0.945 | S. cerevisiae deletion strains, locus YNL233W, strain BNI4, stronger effect = lower value 1 | S. cerevisiae deletion strains, locus YNL250W, strain rad50, stronger effect = lower value 1 | S. cerevisiae deletion strains, locus YNL271C, strain bni1, stronger effect = lower value 1.01 | S. cerevisiae deletion strains, locus YNL298W, strain CLA4, stronger effect = lower value 1.01 | S. cerevisiae deletion strains, locus YNL307C, strain MCK1, stronger effect = lower value 1.02 | S. cerevisiae deletion strains, locus YNL322C, strain KRE1, stronger effect = lower value 0.997 | S. cerevisiae deletion strains, locus YNR052C, strain pop2, stronger effect = lower value 1.01 | S. cerevisiae deletion strains, locus YOL006C, strain TOP1, stronger effect = lower value 0.991 | S. cerevisiae deletion strains, locus YOL012C, strain htz1 1.51 | S. cerevisiae deletion strains, locus YOL147C, strain pex11, stronger effect = lower value 1.01 | S. cerevisiae deletion strains, locus YOR061W, strain CKA2, stronger effect = lower value 1 | S. cerevisiae deletion strains, locus YOR069W, strain VPS5, stronger effect = lower value 1 | S. cerevisiae deletion strains, locus YOR136W, strain idh2, stronger effect = lower value 1.02 | S. cerevisiae deletion strains, locus YOR144C, strain elg1, stronger effect = lower value 1.01 | S. cerevisiae deletion strains, locus YOR184W, strain ser1, stronger effect = lower value 1.02 | S. cerevisiae deletion strains, locus YOR231W, strain MKK1, stronger effect = lower value 1.02 | S. cerevisiae deletion strains, locus YOR316C, strain cot1, stronger effect = lower value 1.02 | S. cerevisiae deletion strains, locus YPL055C, strain LGE1, stronger effect = lower value 0.989 | S. cerevisiae deletion strains, locus YPL256C, strain CLN2, stronger effect = lower value 1.02 | S. cerevisiae deletion strains, locus YPR119W, strain clb2, stronger effect = lower value 1.01 | S. cerevisiae deletion strains, locus YPR141C, strain kar3, stronger effect = lower value 1 | S. cerevisiae deletion strains, locus YPR163C, strain tif3, stronger effect = lower value 1.02 | S. cerevisiae deletion strains, locus YPR167C, strain met16, stronger effect = lower value 1.01 | S. cerevisiae deletion strains, strain wtn01, stronger effect = lower value 1.02 | S. cerevisiae strains, strain wild type, stronger effect = lower value 0.995

Source: PubChem BioAssay AID1159580 (chemical genetic matrix, 2015)
